This is an account of results in PubChem BioAssay (NCI).

The panel holds about 83,000 compounds, 20% with a hit somewhere; the sample as a whole holds those more often.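 Cell lines were cultured in 96-well plates, exposed to a single compound concentration, and assessed for percent growth 48 hours later.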 Values without a mark were called inactive. Activity calls are given as the source filed them. The calls were made as follows: active = growth percent below 10; inactive = the rest.

For the assay, the system named is OVCAR-5 ovarian. The assay can be described thus: NCI-60 one-dose screen, 48 h (100 = growth as untreated, 0 = no growth, -100 = all killed). Particulars: 10 µM unless noted.
`O=C(NNc1nc2cc(F)c(F)cc2n2cccc12)c1ncccn1`: the growth was 49.6%.

For the compound `O=C(CN1C(=O)CSC1=O)Nc1ccc(C(=O)/C=C/c2cc3ccccc3nc2Cl)cc1`, the growth is 101%. Consider `O=C(C[n+]1ccnc2ccccc21)c1ccc(O)c(O)c1`, for which the growth is 70.5%. Take `Cn1ccnc1C(=O)/C=C/c1ccc(C(=O)Nc2ccc(NC(=O)CCNC(=O)c3csc(Br)n3)cc2)cc1`: the growth was 78.8%. On to `COc1ccc(Oc2ccc(C3CC(c4cc(OC)c(OC)c(OC)c4)=NN3C(C)=O)cc2)cc1` (stereo not drawn), for which the growth is 50.2%. For `O=C1/C(=C/c2ccccc2[N+](=O)[O-])Oc2ccc(O)cc21`, the growth was 38.2%.

Turning to `O=c1c2ccccc2nc(COc2ccccc2)n1/N=C/C=C/c1ccccc1`, the growth is 98.8%.

With `C#C[C@]1(O)CC[C@H]2[C@@H]3CC=C4c5sc(C6CC6)nc5CC[C@]4(C)[C@H]3CC[C@@]21C`, the growth was 85.7%. As for `Cc1ccc(S(=O)(=O)N/N=C/c2cn(-c3ccc(F)cc3)nc2-c2ccc(S(C)(=O)=O)cc2)cc1`, the growth was 105%.

In the case of `C#C[C@]1(O)CC[C@H]2[C@@H]3CC=C4c5sc(-c6ccccn6)nc5CC[C@]4(C)[C@H]3CC[C@@]21C`, the growth is 94.2%. In the case of `CCOC(=O)c1c(NC(=O)c2cccc(C(F)(F)F)c2)sc2c(CN3CCN(C)CC3)c(O)ccc12`, the growth was -77.9% (active). To `CCOC(=O)Nc1ccc(-c2nc(-c3cccc(O)c3)c(-c3ccnc(Br)c3)[nH]2)cc1` belongs 85%. With `COc1ccc(NS(=O)(=O)c2ccc(-c3cnc(C4CC4)o3)cc2)cc1Cl`, the growth was 48.8%.
